Only some compounds are listed: those with a hit (about 2.4% of all), similar ones and a draw of the others.
POLB inh – blocks human DNA polymerase beta activity; P06746; Pol beta primer extension/strand displacement, fluorescence kinetic; Potency, µM (highest dose often 114 µM), inactives show at the highest dose activity change, negative = inhibition, hits mostly inhibitors; 340,000 tested, 1.3% active; AID 485314; further: on the % scale 0 is the no-effect control and ±100 the full control effect
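Enzyme-only controls used 10 nM Pol beta; buffer lacking enzyme served as negative control. Compound preincubated 15 min, then 50 nM substrate added; 0 and 10 min reads at room temperature.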
FEN1 inh – human FEN1 inhibition. 390,000 tested, 0.35% active. P39748. Potency, µM (doses to about 114 µM), without a hit: at the top dose activity change, negative = inhibition, actives largely listed as inhibitors. AID 588795. Recombinant FEN1 flap cleavage, fluorescence, 15 min; further: on the % scale 0 is the no-effect control and ±100 the full control effect; nearly all actives have a fitted effect of over 65% in size
Target sequence (P39748 whole entry, looked up): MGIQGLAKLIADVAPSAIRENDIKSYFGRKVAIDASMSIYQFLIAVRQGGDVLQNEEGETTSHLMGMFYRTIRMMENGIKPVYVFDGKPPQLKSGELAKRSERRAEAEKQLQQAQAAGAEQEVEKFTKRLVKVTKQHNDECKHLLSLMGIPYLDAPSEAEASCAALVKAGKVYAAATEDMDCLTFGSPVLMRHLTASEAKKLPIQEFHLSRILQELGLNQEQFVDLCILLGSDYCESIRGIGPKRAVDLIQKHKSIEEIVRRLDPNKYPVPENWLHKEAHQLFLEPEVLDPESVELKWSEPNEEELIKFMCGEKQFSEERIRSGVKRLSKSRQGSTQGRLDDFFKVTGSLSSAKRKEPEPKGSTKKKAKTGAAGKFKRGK
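Concentration–response screening of FEN1 (10 nM): 15 min compound preincubation at room temperature, reaction started with 50 nM substrate and read at 0 and 15 min. Corrected, normalized data were fitted by a four-parameter Hill equation.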
POLI inh – blocks human DNA polymerase iota activity. 390,000 tested, 1% active. AID 588590. Potency, µM (highest dose often 115 µM), for the others: top-dose activity, negative = inhibition, most hits filed as inhibitors. Pol iota fluorescent replication assay, 10 min
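Pol iota at 10 nM preincubated 15 min with compounds at room temperature; reaction started with fluorescent substrate, 50 nM final. Fluorescence read kinetically at 0 and 10 min; buffer-only wells as negative control.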
WRN inhibitor – inhibitors of human WRN helicase; Q14191; WRN helicase unwinding, fluorescent forked duplex, kinetic; Potency, µM (doses to about 114 µM), for the others: at the top dose activity change, negative = inhibition, usual class: inhibitors; 360,000 tested, 0.46% active; further: on the % scale 0 is the no-effect control and ±100 the full control effect; nearly all actives have a fitted effect of over 55% in size
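Enzyme (20 nM final) and test compound sit together 15 min at room temperature before substrate addition. Substrate is a single-forked duplex oligonucleotide (100 nM) labelled with fluorophore and quencher, with 2 mM ATP; helicase unwinding raises red fluorescence, read kinetically.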
Pol eta inh – DNA polymerase eta (human) inhibition; AID 588591; Q9Y253; 390,000 tested, 1.2% active; recombinant Pol eta, fluorescent DNA replication assay; Potency, µM (titrated, usually from 114 µM), without a hit: at the top dose activity change, negative = inhibition, hits mostly inhibitors; further: on the % scale 0 is the no-effect control and ±100 the full control effect
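Pol eta (10 nM) was preincubated with compounds for 15 min at room temperature, after which fluorescent replication substrate (50 nM final) was added to start the reaction. Fluorescence was read kinetically at 0 and 10 min.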
POLK inh – DNA polymerase kappa (human) inhibition; Potency, µM (highest dose often 107 µM), inactives show top-dose activity, negative = inhibition, most hits filed as inhibitors; purified Pol kappa, fluorescent DNA synthesis assay, 10 min; AID 588579; Q9UBT6; 400,000 tested, 0.53% active; further: on the % scale 0 is the no-effect control and ±100 the full control effect
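Here, compound and 10 nM enzyme are combined for 15 min at room temperature; adding 50 nM substrate (final) starts DNA synthesis, tracked by fluorescence at 0 and 10 min against buffer-only wells.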
* marks the source's active call; other numbers are inactive results; ? = inconclusive; nt = no result given; [ ] = remark or other dose. The call rests on the fitted dose curve; in most records, active means well fitted curve in the direction sought with a large enough effect; inconclusive means small, poorly fitted or top-dose-only effect, or another doubt; inactive means no such curve, though single readings can be large; an effect the other way counts as inactive or inconclusive. Potency means the concentration at half of the fitted maximal effect.

SMILES	POLB inh	FEN1 inh	POLI inh	WRN inhibitor	Pol eta inh	POLK inh
COc1ccc(N2C(=O)C(CC(=O)Nc3ccccc3)N(CCC3=CCCCC3)C2=O)cc1 (configuration not stated)	?	-2%	9%	nt	-15%	-11%
CCc1ccccc1NC(=O)Cn1nnc(C(=O)NCc2ccccc2Cl)c1N	71µM*	16%	89µM*	nt	-15%	?
CC(=O)c1ccc(N2CCN(c3nc4c(S(=O)(=O)c5ccc(C)c(C)c5)nnn4c4ccc(Cl)cc34)CC2)cc1	16%	-8%	33%	nt	-6%	14%
OC[C@H]1O[C@@H](Oc2cc(O)cc(/C=C/c3ccc(O)cc3)c2)[C@H](O)[C@@H](O)[C@@H]1O	20µM*	nt	nt	nt	nt	nt
CC1=CC(=O)C(C(C)C)=C/C1=C(\c1cc(C(C)C)c(OP(=O)(O)O)cc1C)c1ccccc1C(=O)O	50µM*	1%	51%	-21%	79µM*	-20%
CCOc1cc(/C=C2\C(=O)N(c3nc(-c4ccc(Br)cc4)cs3)N=C2c2ccccc2)ccc1O	10µM*	50µM*	?	-35%	10µM*	79µM*
CCOC(=O)c1ccc(N2CSC3=C(C#N)C(c4cccs4)CC(=O)N3C2)cc1 (configuration not stated)	0%	?	-7%	1%	-3%	-14%
O=C(Nc1cc(Sc2ccccn2)cc([N+](=O)[O-])c1)c1ccc([N+](=O)[O-])cc1	3%	-27%	0%	32µM*	?	-2%
O=c1c2cc3c(cc2n(Cc2ccc(Cl)cc2)c(=O)n1Cc1nc(-c2ccccc2)no1)OCO3	-1%	16%	89µM*	nt	-9%	?
CCCCC[C@H](O)/C=C/[C@@H]1[C@H](C/C=C\CCCC(=O)O)[C@@H](O)C[C@H]1O	nt	nt	nt	nt	nt	8%[19.4 µM]
O=S(=O)(c1ccc2c(Cl)cccc2c1)N1CCN(c2nc(-c3cccs3)nc3ccccc23)CC1	nt	-8%	-5%	nt	nt	5%
CC(C)Oc1ccc(/C(O)=C2/C(=O)C(=O)N(Cc3cccnc3)C2c2ccco2)cc1 (configuration not stated)	32µM*	-5%	?	-10%	3%	-7%
CCc1ccc(OCC(=O)NNC(=O)Cc2cccs2)cc1	20µM*	5%	58%	-1%[11.6 µM]	?	-18%
Cc1ccc(NC(=O)c2ccc(NC(=O)N3CCSc4ncccc43)cc2)cc1Cl	10%	-4%	-6%	nt	-12%	-19%
COc1ccc(/C=C2\CCn3c2nc2cc(C(=O)O)ccc2c3=O)cc1OC	7%	-4%	-20%	?	-21%	4%
CCSc1nnc(SCC(=O)Nc2cc(C)on2)s1	nt	12%	45µM*	-12%	?	?
CCN(c1cccc(C)c1)S(=O)(=O)c1nnc(NC(=O)C2CCCCC2)s1	-12%	2%	5%	nt	-13%	-5%
O=c1oc2cc([N+](=O)[O-])ccc2nc1/C=C(O)/C=C/c1ccccc1	-23%	nt	nt	nt	nt	nt
Oc1c(CN2CCc3ccccc3C2)cc(Cl)c2cccnc12	35%	40µM*	65%	3%	-17%	-2%
CCc1cccc(CC)c1-n1c(SCC(=O)N2CCCc3ccccc32)nc(O)cc1=O	nt	-23%	?	-16%	-16%	45µM*
CC1=C([N+](=O)[O-])C(c2ccc(O)c(O)c2)NC(=O)N1 (configuration not stated)	8%	-1%	79µM*	-5%	-8%	-33%
CCCCc1nn2c(=O)cc(COC(=O)c3ccccc3C)nc2s1	-2%	-1%	18%	nt	-3%	2%
CC(C)(C)c1ccc2c(S(=O)(=O)O)c(C(C)(C)C)ccc2c1	nt	nt	nt	nt	nt	4%[19.4 µM]
CC1CCCC(NC(=O)COC(=O)c2ccccc2[N+](=O)[O-])C1C (configuration not stated)	-2%	-2%	61%	-30%	1%	-12%
O=C(Nc1ccc2c(c1)C(=O)NC2=O)c1cccc(C(F)(F)F)c1	79µM*	-2%	?	-12%	-8%	-23%
SMILES	POLB inh	FEN1 inh	POLI inh	WRN inhibitor	Pol eta inh	POLK inh
COc1ccc2[nH]c(C)c(C(=O)CNc3nccs3)c2c1	nt	-5%	33%	nt	nt	-9%
O=C1/C(=C/c2ccco2)Oc2c1ccc(O)c2CN1CCCCC1	20µM*	-3%	?	?	22µM*	79µM*
CC(C)Oc1cccc(C(=O)N/N=C/c2ccoc2)c1	-2%	-3%	2%	-4%	-8%	-9%
C#CCOCCOCCOCCNc1nc(N2CCN(C(=O)Cn3cc(CCCCN)nn3)CC2)nc(N2CCN(C(=O)Cn3cc(CCCN=C(N)N)nn3)CC2)n1	nt	-6%	35µM*	1%	4%	?
COc1cc(/C=C/c2cc[n+](C)cc2)ccc1OCC(=O)Nc1ccc(Cl)c(Cl)c1	56µM*	?	64%	4%[11.6 µM]	89µM*	-12%
COC(=O)c1ccc(OC(=O)c2ccccn2)cc1	?	-5%	18µM*	3%	9%	-9%
Cc1ccc(NC(=O)Cn2cncc2-c2ccc([N+](=O)[O-])cc2)cc1C	35µM*	-1%	?	-20%	?	-9%
Cn1c(SCC(=O)NCc2ccco2)nnc1-c1cccc(NC(=O)c2ccccc2)c1	nt	13%	25%	nt	nt	11%
Cc1ccc(N2CCN(S(=O)(=O)c3nnc(NC(=O)c4ccco4)s3)CC2)cc1	?	14%	-13%	-3%[11.6 µM]	79µM*	-16%
CC(C)CNc1ncnc2oc(-c3ccco3)c(-c3ccco3)c12	nt	?	?	nt	nt	-40%
N#C/C(=C(/O)c1ccc(-c2cccc([N+](=O)[O-])c2)o1)c1nc2ccccc2s1	-23%	-10%	50µM*	-31%[57.1 µM]	18µM*	?
CC(=O)c1cccc(NC(=O)c2nc3ccccc3n(C)c2=O)c1	-2%	-7%	0%	nt	-17%	-2%
Cc1ccc(SCc2nc(-c3ccc(C(=O)NCC(C)c4ccccc4)cc3)oc2C)cc1 (configuration not stated)	41%	-20%	11%	nt	-16%	-10%
CC1=C(C(N)=O)C(c2cccs2)n2nc(-c3cccc(C)c3)nc2N1 (configuration not stated)	26%	0%	11%	-3%	7%	-9%
CC(C)C(=O)Nc1cccc(C(=O)Nc2nnc(C(F)(F)F)s2)c1	20%	-2%	4%	nt	-2%	1%
CCOC(=O)COc1ccc(Br)cc1/C=C\c1[nH]c(=O)[nH]c(=O)c1[N+](=O)[O-]	?	-25%	89µM*	-7%[11.6 µM]	13µM*	-4%
CN(C)c1ccc(C=c2c3cc([N+](=O)[O-])ccc3n3c2cc(-c2ccccc2)[n+]3C)cc1	nt	56µM*	?	35µM*	0%	-24%
Cc1cccc(Cn2cnc3c(cnn3-c3ccc(Cl)cc3)c2=O)c1	20%	-6%	36%	nt	-14%	-1%
O=S(=O)(Cc1noc(-c2ccc(Cl)cc2)n1)Cc1ccco1	14µM*	-16%	50µM*	-19%	-2%	?
O=C(CSc1nc2ccccc2n1Cc1cccc(C(F)(F)F)c1)NCc1ccccc1	-15%	6%	12%	nt	-12%	3%[60.1 µM]
COc1cc2c(NC3CCN(C(C)C)CC3)nc(N3CCCN(C)CC3)nc2cc1OCCOCCN1CCCC1	nt	20µM*	?	nt	nt	?
O=S(=O)(Nc1nc2n(n1)C(c1ccc(F)cc1)C=C(c1ccccc1)N2)c1ccc(Cl)cc1 (configuration not stated)	-16%	-7%	22%	nt	?	-11%
